Growth data for twelve compounds are collected here from PubChem BioAssay (NCI).

About 83,000 compounds went through this panel and 20% of them were active in at least one assay; those are over-represented in the sample as a whole.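 Plates (96-well) were seeded with cells, treated with compound at one concentration, and incubated for 48 hours before percent growth was determined.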 A number with no mark means an inactive call. Calls of active or inactive are those of the source. The calls were made as follows: active = growth percent below 10; inactive = the rest.

Some test systems named below: HCT-15 colon; HT29 colon; SNB-75 CNS; SNB-19 CNS; U251 CNS; PC-3 prostate; SK-MEL-5 melanoma; UACC-62 melanoma; LOX IMVI melanoma; SK-MEL-28 melanoma.
Holding throughout (experiment): NCI-60 one-dose screen, 48 h (100 = growth as untreated, 0 = no growth, -100 = all killed)
Details in all cases: 10 µM unless noted

For `Clc1nc(-c2cccnc2)nc2sc3c(c12)CCCCCC3`, the growth with HCT-15 colon is 98.9%; in the assay with HT29 colon it was 100%; in the assay with SNB-75 CNS, 91.3%; with SNB-19 CNS it was 96.2%; with U251 CNS, 91.3%; with PC-3 prostate, 94.7%. Also, the growth in the assay on SK-MEL-5 melanoma was 96.8%; in the assay on UACC-62 melanoma, 91.3%; in the assay with LOX IMVI melanoma it was 100%; with SK-MEL-28 melanoma, 104%.
As to `CC/C=C\C/C=C\C[C@H]1C/C=C2/C(=O)C=C[C@H]2C/C=C\CCC(=O)O1`, the growth was -14.6% (active) with HCT-15 colon; -16.5% (active) with HT29 colon; 62% in the assay with SNB-75 CNS; 40.6% in the assay with SNB-19 CNS; 2.71% (active) with U251 CNS; -18.9% (active) in the assay on PC-3 prostate. Besides, the growth with SK-MEL-5 melanoma was -58.4% (active); in the assay on UACC-62 melanoma, -43.6% (active); in the assay with LOX IMVI melanoma, -68.4% (active); in the assay on SK-MEL-28 melanoma, -1.61% (active).
Turning to `COc1cccc(/C=C/c2c(C(=O)O)cccc2[N+](=O)[O-])c1OC`, the growth was 103% in the assay with HCT-15 colon; 104% in the assay on HT29 colon; 89.3% in the assay with SNB-75 CNS; 105% in the assay on SNB-19 CNS; 95.9% in the assay on U251 CNS; 96.8% in the assay with PC-3 prostate. Besides, the growth in the assay with SK-MEL-5 melanoma is 106%; with UACC-62 melanoma, 109%; with LOX IMVI melanoma it was 99.2%; in the assay with SK-MEL-28 melanoma, 109%.
Take `c1ccc2c(c1)Oc1ccccc1C2C1c2ccccc2Oc2ccccc21`: the growth in the assay on HCT-15 colon was 93.3%; in the assay with HT29 colon, 82.8%; with SNB-75 CNS it was 86.2%; in the assay on SNB-19 CNS it was 97.1%; in the assay on U251 CNS, 99.3%; in the assay on PC-3 prostate, 85.7%. The growth was 100% with SK-MEL-5 melanoma, 86.7% in the assay on UACC-62 melanoma, 86.5% in the assay on LOX IMVI melanoma and 110% in the assay on SK-MEL-28 melanoma.
For the compound `CCCC1OC(c2ccc(C(C)C)cc2)OCC1CC` (stereo not given), the growth in the assay on HCT-15 colon is 103%; with HT29 colon, 97%; with SNB-75 CNS, 87.6%; in the assay on SNB-19 CNS, 106%; in the assay with U251 CNS, 95.7%; with PC-3 prostate, 78.7%. Moreover, the growth with SK-MEL-5 melanoma was 104%; in the assay with UACC-62 melanoma, 102%; in the assay on LOX IMVI melanoma, 97.7%; with SK-MEL-28 melanoma it was 104%.
For the compound `COc1cc(Cn2c(SCC(=O)Nc3cc(OC)c(OC)c(OC)c3)nc3ccccc3c2=O)cc(OC)c1OC`, the growth with HCT-15 colon is 89.9%; in the assay on HT29 colon it was 99.5%; in the assay on SNB-75 CNS it was -13.7% (active); in the assay on SNB-19 CNS, 74.8%; in the assay on U251 CNS, 52.6%; in the assay with PC-3 prostate it was 87.7%. Besides, the growth was 90.4% with SK-MEL-5 melanoma, 84.4% with UACC-62 melanoma, 92.1% in the assay on LOX IMVI melanoma and 100% in the assay on SK-MEL-28 melanoma.
Turning to `COc1cc(CNC(=O)CCSc2nc3ccccc3c(=O)n2Cc2cc(OC)c(OC)c(OC)c2)cc(OC)c1OC`, the growth was 17.7% in the assay with HCT-15 colon; 12.9% in the assay with HT29 colon; 17.9% in the assay with SNB-75 CNS; 56% in the assay on SNB-19 CNS; 38.3% in the assay with U251 CNS; 49.5% with PC-3 prostate. Besides, the growth was 12.6% in the assay with SK-MEL-5 melanoma, 36.3% in the assay with UACC-62 melanoma, 44.6% with LOX IMVI melanoma and 55.8% with SK-MEL-28 melanoma.
With `COc1ccc(S(=O)(=O)NCCNc2nccc(-c3c(-c4ccccc4)nc4sccn34)n2)cc1`, the growth in the assay on HCT-15 colon is 19.4%; in the assay on HT29 colon it was 25.4%; in the assay with SNB-75 CNS it was 21.8%; with SNB-19 CNS it was 39.3%; in the assay with U251 CNS, 32.7%; in the assay with PC-3 prostate, 23.1%. The growth in the assay on SK-MEL-5 melanoma is -80% (active); with UACC-62 melanoma, 24.8%; in the assay on LOX IMVI melanoma it was 18.8%; in the assay on SK-MEL-28 melanoma it was 31.3%.
For `CN(C)c1ccc(-c2ccc(-c3ccc(C(=N)N)cn3)o2)cc1`, the growth was -46.6% (active) with HCT-15 colon; -61.5% (active) in the assay on HT29 colon; -85.6% (active) in the assay with SNB-75 CNS; 12.7% in the assay on SNB-19 CNS; -91.1% (active) in the assay on U251 CNS; 7.95% (active) in the assay on PC-3 prostate. Further, the growth was -95.8% (active) with SK-MEL-5 melanoma, -97.9% (active) in the assay with UACC-62 melanoma, -94.8% (active) in the assay with LOX IMVI melanoma and -79.6% (active) in the assay with SK-MEL-28 melanoma.
Turning to `Cc1nc2sccn2c1-c1csc(Nc2ccccc2Cl)n1`, the growth is 34.2% in the assay on HCT-15 colon; 15.4% with HT29 colon; 56.9% in the assay on SNB-75 CNS; 65.6% in the assay on SNB-19 CNS; 42.1% in the assay with U251 CNS; 53.5% in the assay with PC-3 prostate. The growth with SK-MEL-5 melanoma was 11.5%; in the assay with UACC-62 melanoma, 46.7%; in the assay on LOX IMVI melanoma, 45.5%; with SK-MEL-28 melanoma, 65.6%.
Turning to `O=C(CCl)NCCNc1nccc(Nc2ccc(S(=O)(=O)Nc3ccccn3)cc2)n1`, the growth is 4.99% (active) in the assay on HCT-15 colon; 4.37% (active) in the assay with HT29 colon; 32.5% with SNB-75 CNS; 17.4% in the assay with SNB-19 CNS; -68.1% (active) in the assay with U251 CNS; 36.3% in the assay with PC-3 prostate. The growth with SK-MEL-5 melanoma was -41.6% (active); in the assay with UACC-62 melanoma it was 5.42% (active); in the assay on LOX IMVI melanoma, -64.1% (active); in the assay with SK-MEL-28 melanoma, 38%.
Take `ClC1=C(Cl)C(Cl)=C(Cl)C1=Cc1ccc(Cl)cc1Cl`: the growth in the assay with HCT-15 colon is -56.5% (active); in the assay with HT29 colon, 10.1%; in the assay on SNB-75 CNS, -45.6% (active); with SNB-19 CNS, -6.26% (active); in the assay on U251 CNS, -75.1% (active); in the assay on PC-3 prostate it was -16.5% (active). Further, the growth is -88.1% (active) in the assay with SK-MEL-5 melanoma, -29% (active) in the assay with UACC-62 melanoma, -95% (active) with LOX IMVI melanoma and -28.5% (active) in the assay on SK-MEL-28 melanoma.
